Assay results taken from PubChem BioAssay AID720504 (National Center for Advancing Translational Sciences (NCATS), 2013).
Out of some 360,000 compounds screened, about 10,000 (2.8%) were called active. About 4% were inconclusive and are not listed. The sample as a whole holds a higher share of actives than the screen did. Values without a mark were called inactive. Calls come from the whole dose curve; as a rule, active = well fitted inhibition curve with a large enough effect; inconclusive = small, poorly fitted or top-dose-only effect; inactive = flat fitted curve, though single readings scatter.

target: Serine/threonine-protein kinase PLK1 (Homo sapiens) (UniProt P53350); assay: qHTS for Inhibitors of PLK1-PDB (polo-like kinase 1 - polo-box domain): Primary Screen; conditions: Plk1 PBD binding of FITC phosphopeptide, fluorescence polarization; note: nearly all actives have a fitted effect of over 65% in size; for max response, negative = inhibition: series mostly up to about 57 µM
% is set by controls: 0 for no effect and ±100 for the full control effect; potency is the fitted concentration of half-maximal effect.

Sequence of Serine/threonine-protein kinase PLK1 (Homo sapiens) (P53350 whole entry, looked up, the tested form may be a part): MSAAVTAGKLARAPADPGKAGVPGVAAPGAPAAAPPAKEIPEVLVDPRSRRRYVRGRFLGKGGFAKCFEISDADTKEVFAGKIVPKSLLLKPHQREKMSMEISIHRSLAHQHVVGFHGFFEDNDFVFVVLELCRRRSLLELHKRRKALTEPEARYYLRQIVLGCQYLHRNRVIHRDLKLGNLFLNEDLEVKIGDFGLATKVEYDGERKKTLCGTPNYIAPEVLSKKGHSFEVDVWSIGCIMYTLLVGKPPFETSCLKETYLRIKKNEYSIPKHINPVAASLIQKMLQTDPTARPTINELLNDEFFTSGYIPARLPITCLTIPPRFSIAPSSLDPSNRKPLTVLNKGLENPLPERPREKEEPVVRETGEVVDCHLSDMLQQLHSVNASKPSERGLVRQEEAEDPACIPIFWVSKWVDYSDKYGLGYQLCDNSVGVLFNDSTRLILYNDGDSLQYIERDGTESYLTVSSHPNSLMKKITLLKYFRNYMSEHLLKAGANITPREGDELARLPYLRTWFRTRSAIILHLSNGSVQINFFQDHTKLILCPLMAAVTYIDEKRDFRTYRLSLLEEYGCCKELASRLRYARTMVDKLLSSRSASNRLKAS

SMILES	max response, negative = inhibition	Potency
COc1ccc(C2OC(CCc3ccccc3)Cc3[nH]c(=S)[nH]c(=O)c32)cc1 (stereo unspecified)	-0.658%	–
COc1cccc(-n2c(=S)sc3c(=O)n(-c4ccccc4OC)c(SCC4OCCO4)nc32)c1	4.69%	–
COC(=O)c1ccc2nc(-c3ccc(F)cc3)c(Cc3ccc(C)cc3)n2c1	1.02%	–
O=C(CCC(=O)OCc1ccc(Cl)cc1)Nc1ccccc1	-4.01%	–
COc1cc(OC)c(C(=O)NCc2ccc3c(c2)OCO3)cc1OC	-15%	–
Cc1cc(C)n(-c2ccc(NC(=O)C3CCCCN3C(=O)c3cccs3)cc2)n1 (stereo unspecified)	-7.4%	–
CCCNC(=O)C1(C)CCCN(C(=O)c2oc3ccccc3c2C)C1 (stereo unspecified)	-5.78%	–
CCOc1ccc(N(CC(=O)OC)S(=O)(=O)c2c(C)noc2C)cc1	–	26.7 µM (active)
CCn1cc(C(=O)N2CCN(C3CCCCC3)CC2)c2cc(OC)c(OC)cc2c1=O	–	10.6 µM (active)
CCn1cc(C(=O)NCC2COc3ccccc3O2)c2cc(OC)c(OC)cc2c1=O (stereo unspecified)	-0.135%	–
CCCNC(=O)C1(C)CCCN(C(=O)c2cccc(OC(C)=O)c2C)C1 (stereo unspecified)	2.94%	–
COc1cccc(NC(=O)N(C)C[C@@H]2Oc3ncc(Br)cc3C(=O)N([C@@H](C)CO)C[C@H]2C)c1	-14.8%	–
CCOc1ccc(NS(=O)(=O)c2ccc(C(=O)NCC3CCCO3)cc2)cc1 (stereo unspecified)	1.53%	–
COCCCNc1ccn2nc(-c3ccc(CC(C)C)cc3)cc2n1	-1.25%	–
C=CCOc1ccc(/C=N/NC(=O)C(C)Sc2ccccn2)cc1OCC (stereo unspecified)	-12.5%	–
O=[N+]([O-])c1cc(Cl)cc(/C=N/NC(=S)Nc2cc(S(=O)(=O)N3CCOCC3)ccc2Cl)c1O	–	10.6 µM (active)
Cc1ccc2nc(N3C(=O)C(O)=C(C(=O)c4ccco4)C3c3cccc(O)c3)sc2c1 (stereo unspecified)	–	18.9 µM (active)
CCCn1c(SCC(=O)c2ccc3c(c2)OCCO3)nnc1C(C)C	–	2.99 µM (active)
N#Cc1cccc(NC(=O)c2cc(C3CCCCN3C(=O)CCc3ccccc3)on2)c1 (stereo unspecified)	4.56%	–

SMILES	max response, negative = inhibition	Potency
CC(C)NC(=O)N1Cc2cc(C(=O)NCC(F)(F)F)nc(-c3cccc(-c4cc5ccccc5o4)c3)c2[C@@H]1CCO	-2.2%	–
CC1(C)OC(=O)C2=C(C[C@@H](C3CCCCC3)O[C@@H]2c2ccc(Cl)cc2)O1	-3.8%	–
C1=C(CCNc2ncnc3c2cnn3-c2ccccc2)CCCC1	–	3.36 µM (active)
CCN(CC)S(=O)(=O)c1ccc(NC(=O)c2cnc(C)cn2)cc1	1.21%	–
CC(=O)N1Cc2cc(C(=O)NCc3cccc(F)c3)nc(-c3cccc(C4=CCCCC4)c3)c2[C@H]1CCO	-9.42%	–
CCOc1ccc(CCN2C(=O)C(=O)N([C@@H](CC(C)C)CN3CCC[C@H]3CN3C(=O)C(=O)NC[C@@H]3Cc3ccccc3)C[C@@H]2CC(C)C)cc1	-0.137%	–
CCN(CC)CCN(C(=O)c1ccc2c(c1)CCCC2)c1nc2c(OC)cccc2s1	-2.72%	–
CC1(c2cccc(N)c2)OCCO1	-12.9%	–
CCOC(=O)COc1nc(C)cc(C(F)(F)F)c1C#N	-6.94%	–
N#CC1(Nc2ccc3c4c(cccc24)CC3)CCCCC1	-12.6%	–
COC(=O)[C@]12CCCCC=C1N(CCC1=CCCCC1)C(=O)[C@H](CC(=O)NCC1CCCCC1)C2	-2.73%	–
CCCOc1ccc(F)cc1-c1cc(C(=O)Nc2ccc(F)c(Cl)c2)[nH]n1	0.655%	–
Cc1ccccc1CN1C(=O)CSCC1(C)C(=O)Nc1c(C)cccc1C (stereo unspecified)	-3.6%	–
COC(=O)CNC(=O)c1ccccc1[N+](=O)[O-]	-2.66%	–
O=C(CN1C(=O)/C(=C\c2ccccc2F)SC1=S)Nc1nc2ccccc2s1	-28.6%	–
CC1(C)Cc2ccccc2-c2[nH]c(=S)[nH]c(=O)c21	-13.9%	–
CCC(C)(C)NC(=O)C(c1ccc(OC)cc1)N(C(=O)CCC(=O)Nc1cc(C)on1)c1ccc(OC)cc1OC (stereo unspecified)	-9.49%	–
CN1C(=O)c2cccc3c(N)ccc(c23)C1=O	–	3.36 µM (active)
Nc1ccc2nc3c(=O)[nH]c(=S)[nH]c3nc2c1	–	2.67 µM (active)

SMILES	max response, negative = inhibition	Potency
O=C(c1cc(-c2ccc(Cl)cc2)on1)N1CCN(c2ccccc2)CC1	-5.98%	–
COc1ccc(-c2ccc(C(=O)NCCN3CCOCC3)c3occc23)c(C)c1	-10.9%	–
Cc1ccccc1NC(=O)Cc1nc(COC(=O)C(C)(C)Oc2ccc(Cl)cc2)cs1	-1.61%	–
CC(C)(C)OC(=O)N1CCN(C(=O)c2[nH]c(C(F)(F)F)nc2-c2ccccc2)CC1	1.58%	–
Nc1ccc2c(c1)C(O)c1ccc(Cl)cc1-2 (stereo unspecified)	-6.61%	–
CC1(C)CC(=O)C=C(c2ccccc2CO)C1=O	-0.138%	–
Cn1sc(=O)c2cc(S(=O)(=O)NC3CC3)ccc21	–	2.12 µM (active)
OC(c1ccc(Cl)c(F)c1)c1ncc(-c2ccccc2Cl)[nH]1 (stereo unspecified)	3.86%	–
O=C(Nc1cccc([N+](=O)[O-])c1)Nn1cnnc1	-2.87%	–
CCc1nc2c(OCc3ccc(Cl)cc3Cl)cccn2c1N(C)C(=O)C(C)C	3.78%	–
CCCC(NS(=O)(=O)c1ccc(OC)cc1)C(=O)O (stereo unspecified)	-2.19%	–
Cc1cc(Nc2ccc(C)c(C)c2)n2ncnc2n1	-12.1%	–
O=C(NCc1ccccc1)c1ccc(S(=O)(=O)Nc2cccc(C(F)(F)F)c2)cc1	-14.9%	–
N#Cc1c(N)sc2c1CCN(C(=O)OCc1ccccc1)C2	–	23.8 µM (active)
CC(C)CCC(=O)Nc1cc(S(=O)(=O)N2CCOCC2)ccc1N1CCCC1	-0.0205%	–
O=C(N[C@H]1CC[C@H](CC(=O)N2CCCCC2)O[C@@H]1CO)c1cccc(F)c1	6.09%	–
COc1cccc(CNC(=O)c2cccnc2Sc2ccc(Cl)cc2)c1	-0.639%	–
COc1cccc(NC(=O)CCc2nnc3ccc(N4CCC(C)CC4)nn23)c1	–	26.7 µM (active)
